Potency and affinity values are given separately. Inconclusive results are not listed. Unmarked numbers belong to inactive results.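 Rule for the calls: active = samples whose fitted half-maximal inhibition concentration is no more than ten times the top valid dose tested; inconclusive = flat response between -70 and -30, or invalid curve fit; inactive = flat within 30 of zero, potency above limit, or signal rising.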

This note sets out measurements from PubChem BioAssay AID488789 (Broad Institute, 2010).

Sequence of Trypsin (Sus scrofa) (P00761 whole entry, looked up): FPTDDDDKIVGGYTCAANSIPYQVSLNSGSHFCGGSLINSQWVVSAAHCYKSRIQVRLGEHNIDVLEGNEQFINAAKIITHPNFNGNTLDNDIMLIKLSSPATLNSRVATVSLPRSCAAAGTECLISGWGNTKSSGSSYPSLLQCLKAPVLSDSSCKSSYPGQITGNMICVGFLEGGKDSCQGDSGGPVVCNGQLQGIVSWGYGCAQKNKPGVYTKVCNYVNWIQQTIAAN

The assay concerns the target Trypsin (Sus scrofa) (UniProt P00761). In words: trypsin protease activity blockade – biochemical, quenched peptide fluorescence, cherry-pick, selectivity assay for Rce1 protease inhibitor project, dose response (AID 488789).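 Note: more negative means stronger trypsin inhibition.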 Conditions: porcine trypsin, quenched peptide cleavage fluorescence; series mostly up to 10 µM; activity change, negative = inhibition: at the top concentration.
For the compound `CC(=O)OC1CCC2(C)C(COc3ccc4ccc(=O)oc4c3)C(C)(O)CCC2C1(C)C` (configuration not stated), the “activity change, negative = inhibition” value is -6.54%. As for `Cc1cc(C)n2nc(CC(=O)NNC(=O)c3ccc(N(C)C)cc3)nc2n1`, the figure is 7.45%. Under `c1cnn(Cc2cnc(N3CCOCC3)s2)c1` stands 1.49%.

As for `CCN1CCN(CC(O)COc2ccc3c(C)cc(=O)oc3c2)CC1` (configuration not stated), the “activity change, negative = inhibition” value was 11.8%.

Turning to `COCc1c(C(=O)N/N=C/C2CC=CCC2)nnn1-c1nonc1N` (configuration not stated), the “activity change, negative = inhibition” value is 29.2%. Under `COc1ccc(-c2cn3ccccc3n2)cc1[N+](=O)[O-]` stands 1.24%; under `CC1Oc2ccccc2C=C1/C=N/NC(=O)[C@@H](C)NC(=O)OC(C)(C)C` (some centres not stated), 1.9%; under `COc1ccc(N2CCN(C(=O)c3cc(-c4cccs4)nc4ccccc34)CC2)cc1`, -3.39%. For `O=C(C[n+]1cc2ccccc2c2ccccc21)c1ccccc1`, the “activity change, negative = inhibition” value is -8.51%. As for `CC(=O)N[C@@H](C)c1nc2ccccc2n1CCCN1CCN(c2nc(-c3ccc(C)cc3)cs2)CC1`, the “activity change, negative = inhibition” value is 2.36%. Turning to `O=C(Nc1ncccn1)c1ccc([N+](=O)[O-])cc1`, the “activity change, negative = inhibition” value was 4.42%. In the case of `O=C(Nc1cc(S(=O)(=O)N2CCOCC2)ccc1N1CCCC1)c1cnccn1`, the “activity change, negative = inhibition” value was 1.72%.

Turning to `O=C1C(=O)N(C/C=C/c2ccccc2)c2ccccc21`, the “activity change, negative = inhibition” value is 12%. As to `CCCCOc1ccc(Cc2c(COCC)[nH]c(=S)[nH]c2=O)cc1`, the “activity change, negative = inhibition” value is 5.62%. As for `NC(=O)[C@@H]1CC2(CC(c3cccc(NC(=O)CC(c4ccccc4)c4ccccc4)c3)=NO2)CN1C(=O)c1ccc(Cl)cc1` (some centres not stated), the figure is 9%; as for `CCCn1c(O)c(N=NC(=O)CNC(=O)Cc2ccc(OC)cc2)c2ccccc21`, 13.3%; as for `Cc1cccc(NC(=O)C2(c3ccc([N+](=O)[O-])cc3)CCCC2)c1`, 6.69%. As for `COc1cc2c(cc1OC)C(C)N(C(=O)CCNC(=O)c1ccccc1)CC2` (configuration not stated), the figure is -1.59%; as for `COc1ccc([N+](=O)[O-])cc1CSc1ccccn1`, 5.96%. As for `C[n+]1c2n(c3ccccc31)N=C(c1cc(C(C)(C)C)c(O)c(C(C)(C)C)c1)CS2`, the “activity change, negative = inhibition” value is 5.04%. On to `O=C(O/N=C\c1ccc(N2CCCCC2)c([N+](=O)[O-])c1)c1cccc(C(F)(F)F)c1`, for which the “activity change, negative = inhibition” value was -2.32%. As for `CC(=O)c1c(C)[nH]c(C(=O)OCc2ccc(Br)cc2)c1C`, the figure is 3.12%. Under `CC(C)CNC(=O)COc1cccc(C(=O)NCc2ccccc2)c1` stands 7.6%; under `COc1ccccc1-c1nnc2sc(-c3ccc(N(C)C)cc3)nn12`, -5.89%; under `CCn1c(COc2cccc(C)c2)nnc1SCC(=O)NC1CCCC1`, 11.4%. For the compound `CCN(CC)c1ccc(C(=O)c2ccccc2C(=O)O)c(O)c1`, the “activity change, negative = inhibition” value is -0.441%. As for `CS(=O)(=O)Nc1ccccc1C(=O)NC1CC2CCC1C2` (configuration not stated), the figure is 8%. As for `O=[N+]([O-])c1ccc(-c2cnc(SC(c3ccccc3)c3ccccc3)[nH]2)cc1`, the figure is -3.79%; as for `CC(=O)Oc1ccc(C(=O)Nc2ccc(S(=O)(=O)NCC3CCCO3)cc2)cc1` (configuration not stated), 4.09%; as for `Cc1nc(-c2ccc(Cl)cc2)sc1C1(C)CC(c2ccccc2Br)=NO1` (configuration not stated), 18.1%. Regarding `CCCOc1ccccc1C(=O)NCCCC(=O)O`, the “activity change, negative = inhibition” value is 2.2%. On to `COc1ccccc1NC(=O)/C(=C\c1cccnc1)NC(=O)c1ccc(C)cc1`, for which the “activity change, negative = inhibition” value was 1.96%. `CC(=O)c1ccc(-c2ccc(C(=O)N3CCC(C(N)=O)CC3)o2)cc1`: the “activity change, negative = inhibition” value is 15.8%.

Turning to `COC(=O)CSc1nc(N)c2c3c(sc2n1)C(c1ccccc1)SC(c1ccccc1)C3` (configuration not stated), the “activity change, negative = inhibition” value is 1.29%. Under `COc1ccc(NS(=O)(=O)c2ccc3oc(=O)c4[nH]c(=O)c(=O)n(C)c4c3c2)cc1` stands 20.9%. Under `C/C(Cl)=C\Cn1c(O)c(N=NC(N)=S)c2cc(Br)ccc21` stands 4.97%; under `CCCCNC(=S)NNC(=O)CCn1cc(C)cn1`, 2.77%.
